Data reported in PubChem BioAssay (NCI).
The panel holds about 83,000 compounds, 20% with a hit somewhere; the sample as a whole holds those more often.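 Assay: single dose, 48 h. Readout: percent growth (0 = no net growth; negative = cell death). Active: <10.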 Values without a mark were called inactive. The source made the active and inactive calls.

These molecules were tested on CAKI-1 renal (assay: NCI-60 one-dose screen, 48 h (100 = growth as untreated, 0 = no growth, -100 = all killed)). Details: 10 µM unless noted.
Protocol: Growth inhibition of the CAKI-1 human tumor cell line is measured as a screen for anti-cancer activity. Cells are grown in 96 well plates and exposed to the test compound for 48 hours. Compounds are tested at a single concentration, which is 10^-5 M for most compounds. The reported endpoint is percent growth (GI% or GIPRCNT), where numbers from 0 - 100% represent growth inhibition, and numbers from -100% - 0 represent cell death. For example, a value of 40 represents 60% growth inhibition. A value of 0 means no net growth occurred over the course of the experiment. A value of -40 indicates 40% of cells at the beginning of the experiment died by the end of the experiment. A value of -100 means all cells are dead at the end of the experiment.
NCI-60 Human Tumor Cell Lines Screen was performed using the standard one-dose NCI protocol, which is described in more detail at https://dtp.cancer.gov/discovery_development/nci-60/default.htm.
Compounds with GIPRCNT values below 10 were considered active. Activity score was based on GIPRCNT using the following formula: […]
Score is 0 for GIPRCNT values of 100 or above, 50 for GIPRCNT values of 0, and 100 for GIPRCNT values of -100.

Structure (SMILES) | growth
Cc1nc2ccc(-n3ncc(C(=O)c4cc5ccccc5[nH]4)c3N)cc2[nH]1 | 62.2%
C[C@]12O[C@H](C[C@]1(O)CO)n1c3ccccc3c3c4c(c5c6ccccc6n2c5c31)CNC4=O | -96.5% (active)
Nc1c(Cl)cccc1[N+](=O)[O-] | 104%
COC(=O)CNC(=O)[C@@H](OC)[C@@H]1Cc2cc3cc(OC4CC(OC5CC(O)C(O)C(C)O5)C(O)C(C)O4)c(C)c(O)c3c(O)c2C(=O)[C@H]1OC1CC(OC2CC(OC3CC(C)(O)C(O)C(C)O3)C(O)C(C)O2)C(O)C(C)O1 (stereo not given in full) | 43.5%
Cc1cc([C@@H](C)Nc2ccccc2C(=O)O)c2nc(N3CCOCC3)cc(=O)n2c1 | 18.9%
CC(C)(O)CC(=O)NCCn1ccc2ncnc(Nc3ccc(Oc4cccc(C(F)(F)F)c4)c(Cl)c3)c21 | 19.2%
O=C(NO)c1ccc(Cn2c(=O)n(CCc3ccccc3)c(=O)c3ccccc32)cc1 | 27.2%
Cc1ccc(-n2nc(C(C)(C)C)cc2NC(=O)NCc2cc(F)ccc2Oc2ccc3c(cnn3CCO)c2)cc1 | 20.2%
CC#CC(=O)N1CCC[C@H]1c1nc(-c2ccc(C(=O)Nc3ccccn3)cc2)c2c(N)nccn12 | 72.9%
CCCCCCC1(/C=N/NC(N)=O)NC(=O)NC1=O (stereo not given) | 91.7%
CNC(=O)c1cc(Oc2ccc(NC(=O)Nc3cc(C(C)(C)C)nn3-c3ccc4ncccc4c3)c(F)c2)ccn1 | -24.9% (active)
O=C1CC(c2ccc3c(c2)OCO3)c2ncn(-c3ccc(Cl)cc3)c2N1 (stereo not given) | 37.1%
CCc1nc2cc(/C=C/C(=O)NO)c(F)cc2c(=O)n1CCc1ccccc1 | -1.21% (active)
CO[C@H]1C[C@@H]2CC[C@@H](C)[C@@](O)(O2)C(=O)C(=O)N2CCCC[C@H]2C(=O)O[C@H]([C@H](C)C[C@@H]2CC[C@@H](OCCO)[C@H](OC)C2)CC(=O)[C@H](C)/C=C(\C)[C@@H](O)[C@H](OC)C(=O)[C@H](C)C[C@H](C)\C=C/C=C/C=C/1C | 47.6%
CC[C@H](Nc1ncnc2nc[nH]c12)c1nc2cccc(F)c2c(=O)n1-c1ccccc1 | 52.9%
Clc1ccc(Nc2nccc(Nc3ccc4[nH]ncc4c3)n2)cc1 | 52.3%
N#Cc1c(NC(=O)c2ccco2)[n+]([O-])c2cc(F)c(F)cc2[n+]1[O-] | 66.7%
Cc1ccsc1C(NC(=O)c1ccccc1)c1cc(Cl)c2cccnc2c1O (stereo not given) | 15.7%
CC(C)[C@@H]1CC[C@]2(CO2)[C@@H]2C(=O)OCC(C(=O)O)=C[C@H]21 | 6.64% (active)
Cc1ccc(NC(=O)c2ccc(CN3CCN(C)CC3)cc2)cc1Nc1nc(-c2cccnc2)cs1 | 78%

Structure (SMILES) | growth
O=C(c1ccc(/C=C/c2n[nH]c3ccccc23)cc1)N1CCNCC1 | 11.7%
CCNC(=O)C#Cc1ccc2c(C(=Nc3ccc(CN(C)C)cc3)c3ccccc3)c(O)[nH]c2c1 | 32.7%
CC(=O)C1=C(C)NC(SCc2nnc(-c3ccc(C)cc3)o2)=NC1c1ccc(F)cc1 (stereo not given) | 88%
N[C@@H]1CCCN(c2c(/C=C3\SC(=O)NC3=O)cccc2-c2ccccc2)C1 | 73.6%
C#Cc1cccc(Nc2ncnc3cc4c(cc23)OCCOCCOCCO4)c1 | 28.4%
CNC(=O)c1cnc(C)nc1-c1cc(C(C)(C)C)c(O)c(C(C)(C)C)c1 | 96.8%
CO[C@H](C(=O)N[C@@H](CCCCNC(=O)OCc1ccccc1)C(=O)OC(C)(C)C)[C@@H]1Cc2cc3cc(OC4CC(OC5CC(O)C(O)C(C)O5)C(O)C(C)O4)c(C)c(O)c3c(O)c2C(=O)[C@H]1OC1CC(OC2CC(OC3CC(C)(O)C(O)C(C)O3)C(O)C(C)O2)C(O)C(C)O1 (stereo not given in full) | 22.6%
C=CC(=O)Nc1cccc(Oc2nc(Nc3ccc(N4CCN(C)CC4)cc3)nc3ccsc23)c1 | -71.4% (active)
COc1ccc(C2CC(=O)c3c(O)c(OC)c(OC)c(OC)c3O2)cc1O (stereo not given) | 38.9%
CCOc1cccc(/C=N/NC(=O)c2ccccc2Nc2ccnc(C(F)(F)F)c2)c1O | 4.57% (active)
CN(C)C1CCN(C(=O)c2ccc(NC(=O)Nc3ccc(-c4nc(N5CCOCC5)nc(N5CCOCC5)n4)cc3)cc2)CC1 | 10.2% [2.5 µM]
Cc1cc(Nc2ncnc3ccc(NC4=NC(C)(C)CO4)cc23)ccc1Oc1ccn2ncnc2c1 | 13.8%
CC[C@H](CO)Nc1nc(NCc2ccccc2)c2ncn(C(C)C)c2n1 | 48%
COC(=O)[C@@H](OC)[C@@H]1Cc2cc3cc(OC4CC(OC5CC(O)C(O)C(C)O5)C(O)C(C)O4)c(C)c(O)c3c(O)c2C(=O)[C@H]1OC1CC(OC2CC(OC3CC(C)(O)C(O)C(C)O3)C(O)C(C)O2)C(O)C(C)O1 (stereo not given in full) | 14.8%
Cc1c(NC(=O)OC[C@@H]2COCCN2)cn2ncnc(Nc3ccc4c(cnn4Cc4cccc(F)c4)c3)c12 | -2.81% (active)
O=C(NOCCO)c1ccc2cncn2c1Nc1ccc(I)cc1F | 41%
CN[C@@H]1C[C@H]2O[C@@](C)([C@@H]1OC)n1c3ccccc3c3c4c(c5c6ccccc6n2c5c31)C(=O)N[C@H]4O | -59.7% (active)
COC(=O)[C@]12CC[C@@H](C)[C@H](C)[C@@H]1C1=CC[C@@H]3[C@@]4(C)C(c5cnco5)=C[C@@](C)(CO)C4=CC[C@@]3(C)[C@]1(C)CC2 | 34%
O=C(Nc1ccc(N=Nc2ccccc2)cc1)c1cccc2ccccc12 | 70.8%
O=C1C=CC2(NN=C(c3ccccc3)N2c2ccc(Cl)cc2)c2cccc(O)c21 (stereo not given) | 84%
